Where “and” joins values, the source holds several entries; their conditions need not be identical. Equal values may be shown once. Results filed as inconclusive are left out. Where a call stands in place of a potency, no number is given. Some compounds were tested as several samples or in several runs, with calls that do not always agree. Calls of active or inactive are those of the source. Unless noted, calls come from the whole dose curve.
How the values were obtained:
[1] = Nuclear factor erythroid 2-related factor 2/antioxidant responsive element (Nrf2/ARE) small molecule agonists: qHTS cell viability counter screen in human keratinocytes (AID 1919968; active = well fitted curve in the direction sought with a large enough effect in the repeat runs; an effect the other way counts as inactive or inconclusive; note: nearly all actives have a fitted effect of over 55% in size)
Procedure, shortened: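 After a 5 h attachment period, ARE-reporter keratinocytes were dosed with compounds in DMSO and then cultured 23 h at 37 C. Cell viability came from CellTiter-Fluor signal read after a further 1 h.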

[2] = Nuclear factor erythroid 2-related factor 2/antioxidant responsive element (Nrf2/ARE) small molecule agonists: luciferase reporter gene qHTS assay in human keratinocytes (AID 1919969); note: nearly all actives have a fitted effect of over 35% in size; note: potency is the fitted concentration of half-maximal effect
[3] = target: Gonadotropin-releasing hormone receptor (Homo sapiens) (UniProt P30968); test: Human gonadotropin-releasing hormone receptor (GnRHR) small molecule agonists, calcium flux assay in GnRHR-HEK293 cells (AID 1920063); note: nearly all actives have a fitted effect of over 35% in size
Procedure, shortened: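 We seeded human GnRHR-expressing HEK293 cells for 18 hours, loaded them with calcium dye for an hour at 37 C, added test compounds, and recorded fluorescence intensity kinetically for three minutes.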

[4] = target: KiSS-1 receptor (Homo sapiens) (UniProt Q969F8); test: Human kisspeptin (KISS1R) small molecule agonists, calcium flux assay in KISS1R-HEK293 cells (AID 1920064; active = well fitted curve in the direction sought with a large enough effect in the repeat runs; an effect the other way counts as inactive or inconclusive)
Procedure, shortened: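 Kinetic calcium assay, 1 s sampling over 3 min at Ex/Em 480/540, in HEK293 cells engineered with human KISS1R; compounds delivered in DMSO after 1 h dye loading.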

[5] = G protein-coupled receptor (GPCR) small molecule agonists, calcium flux assay: HEK293 wild type cell line counter screen (AID 1920065)
Procedure, shortened: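 Calcium-sensitive dye, loaded 1 h at 37 C into cells cultured 18 h, reports compound-evoked calcium release as fluorescence (Ex/Em 480/540), measured over 3 min. Agonist mode; 15-point titrations, triplicate.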

[6] = p53 small molecule agonists, cell-based qHTS assay with human liver microsomes (AID 1963577);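 note: p53 response element beta-lactamase reporter cells with liver microsomes plus NADPH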
Procedure, shortened: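 Reporter activation was measured by LiveBLAzer fluorescence intensity in p53RE-bla cells, which had been exposed to compounds for 16 h at 37 C alongside 0.5 mg/mL human liver microsomes and 0.5 mg/mL NADPH (final concentrations).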

[7] = p53 small molecule agonists, cell-based qHTS assay with rat liver microsomes (AID 1963578)
Procedure, shortened: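 Compound in DMSO added to p53RE-bla cells 5 h post-plating; rat microsomes/NADPH 0.5 mg/mL final; 16 h, 37 C; LiveBLAzer 2 h RT.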

[8] = p53 small molecule agonists, cell-based qHTS assay with human liver microsomes: qHTS cell viability counter screen (AID 1963579); note: nearly all actives have a fitted effect of over 45% in size
Procedure, shortened: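 HLM-supplemented (0.5 mg/mL final) and NADPH-supplemented (0.5 mg/mL final) p53RE-bla cultures, 4,000 cells per well, were dosed with compounds in DMSO for 16 h at 37 C; luminescent ATP detection (CellTiter-Glo, 30 min, room temperature) quantified surviving cells.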

[9] = p53 small molecule agonists, cell-based qHTS assay with rat liver microsomes: qHTS cell viability counter screen (AID 1963580); note: nearly all actives have a fitted effect of over 45% in size
Procedure, shortened: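 Viability is assessed in parallel with the p53 reporter read: HCT-116 p53RE-bla cells receive compounds plus rat microsomes and NADPH (0.5 mg/mL final apiece), incubate 16 h at 37 C, and then CellTiter-Glo luminescence is recorded.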

[10] = p53 small molecule agonists, cell-based qHTS assay: qHTS cell viability counter screen (AID 1963581); note: nearly all actives have a fitted effect of over 45% in size
Procedure, shortened: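 Following 5 h attachment, HCT-116 p53RE-bla cells took up compound for 16 h at 37 C; the reporter was read with B/G FRET substrate (2 h RT), and viability then via CellTiter-Glo ATP luminescence.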

[11] = p53 small molecule agonists, cell-based qHTS assay (AID 1963582; active = well fitted activation curve with a large enough effect in the signal ratio in the repeat runs, not every such curve was filed as active; the % refers to the signal ratio)
Procedure, shortened: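 In this cell-based concentration-response screen, a p53 response element drives beta-lactamase; cells received DMSO-borne compounds after 5 h culture and were incubated a further 16 h before FRET substrate development.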

[12] = target: 5-hydroxytryptamine receptor 2A (Homo sapiens) (UniProt P28223); test: 5-hydroxytryptamine receptor 2A (HTR2A) small molecule antagonists, cell-based qHTS assay (AID 1963586); note: nearly all actives have a fitted effect of over 45% in size; note: potency is the fitted concentration of half-maximal effect
Procedure, shortened: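 Antagonist-mode intracellular calcium assay: DOI (4 nM) added after 5 min compound pre-incubation at room temperature to dye-loaded HTR2A-CHO cells. Fluorescence followed for 3 min, sampled every second.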

[13] = target: 5-hydroxytryptamine receptor 2A (Homo sapiens) (UniProt P28223); test: 5-hydroxytryptamine receptor 2A (HTR2A) small molecule agonists, cell-based qHTS assay (AID 1963587); note: nearly all actives have a fitted effect of over 30% in size; note: potency is the fitted concentration of half-maximal effect
Procedure, shortened: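 CHO cells stably expressing human HTR2A, plated 18 h, loaded with calcium dye 1 h at 37 C. Agonist mode: compounds added and intracellular calcium fluorescence recorded kinetically for 2 min at 1 sec intervals.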

[14] = target: Muscarinic acetylcholine receptor M1 (Homo sapiens) (UniProt P11229); test: Cholinergic receptor muscarinic 1 (CHRM1) small molecule antagonists, cell-based qHTS assay (AID 1963588); note: nearly all actives have a fitted effect of over 40% in size
Procedure, shortened: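 CHRM1-CHO calcium-flux assay, antagonist mode. Cells were seeded 18 h, dye-loaded 1 h at 37 C and given compound for 5 min at RT, then acetylcholine was added at 50nM. FDSS fluorescence was read 3 min; 15 concentrations, three runs.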

[15] = target: Muscarinic acetylcholine receptor M1 (Homo sapiens) (UniProt P11229); test: Cholinergic receptor muscarinic 1 (CHRM1) small molecule agonists, cell-based qHTS assay (AID 1963589); note: nearly all actives have a fitted effect of over 35% in size
Procedure, shortened: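 Measures agonist-induced intracellular calcium rise. Stable human CHRM1 CHO line, 1 h dye load at 37 C, compounds from DMSO, kinetic fluorescence read.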

[16] = cAMP Responsive Elements (CRE) small molecule agonists, cell-based qHTS assay (AID 1963590)
Procedure, shortened: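 A CRE-responsive beta-lactamase reporter in HEK 293T cells was used. Treatment ran 3 h at 37 C; detection used LiveBLAzer B/G FRET substrate for 2 h at room temperature.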

[17] = cAMP Responsive Elements (CRE) small molecule antagonists, cell-based qHTS assay (AID 1963591; active = well fitted inhibition curve with a large enough effect in the signal ratio in the repeat runs, not every such curve was filed as active; the % refers to the signal ratio)
Procedure, shortened: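 HEK293T cells carrying a CRE-driven beta-lactamase reporter receive compound and NKH477 (0.25 uM final) for 3 h. Fluorescence from LiveBLAzer B/G FRET substrate is read after 2 h at room temperature.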

[18] = target: D(2) dopamine receptor (Homo sapiens) (UniProt P14416); test: Dopamine D2 receptor (DRD2) small molecule agonists, cell-based qHTS assay (AID 1963594); note: nearly all actives have a fitted effect of over 35% in size
Procedure, shortened: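 HEK293 cells stably expressing human DRD2, pre-treated with PDE inhibitor Ro20-1724 (0.1 mM final) and compound 10 min at room temperature, then stimulated with NKH477 (200nM […]) for 30 min. cAMP read by HTRF (665/620 nm).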

[19] = target: D(2) dopamine receptor (Homo sapiens) (UniProt P14416); test: Dopamine D2 receptor (DRD2) small molecule antagonists, cell-based qHTS assay (AID 1963595; active = well fitted inhibition curve with a large enough effect in the signal ratio in the repeat runs, with a control signal flat; the % refers to the signal ratio)
Procedure, shortened: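 In this cell-based antagonist screen, compounds act for 10 min at room temperature before a 30 min challenge with 12 nM quinpirole and 200 nM NKH477. cAMP is quantified by HTRF competition in DRD2-HEK293 cells containing 0.1 mM Ro20-1724.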

[20] = target: Beta-2 adrenergic receptor (Homo sapiens) (UniProt P07550); test: Adrenergic beta2 receptor (ADRB2) small molecule antagonists, cell-based qHTS assay (AID 1963592); note: nearly all actives have a fitted effect of over 50% in size; note: potency is the fitted concentration of half-maximal effect
Procedure, shortened: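 Cells (CHO, stable ADRB2 overexpression) incubated 18-20hr at 37C; compounds added from DMSO; agonist mix (1nM isoproterenol, 100uM IBMX, 25uM Ro-20-1724) added; 0.5hr RT; d2-cAMP and anti-cAMP-cryptate added; 1hr RT; 665/615 nm read.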

Chain of D(2) dopamine receptor (Homo sapiens) (P14416 whole entry, looked up): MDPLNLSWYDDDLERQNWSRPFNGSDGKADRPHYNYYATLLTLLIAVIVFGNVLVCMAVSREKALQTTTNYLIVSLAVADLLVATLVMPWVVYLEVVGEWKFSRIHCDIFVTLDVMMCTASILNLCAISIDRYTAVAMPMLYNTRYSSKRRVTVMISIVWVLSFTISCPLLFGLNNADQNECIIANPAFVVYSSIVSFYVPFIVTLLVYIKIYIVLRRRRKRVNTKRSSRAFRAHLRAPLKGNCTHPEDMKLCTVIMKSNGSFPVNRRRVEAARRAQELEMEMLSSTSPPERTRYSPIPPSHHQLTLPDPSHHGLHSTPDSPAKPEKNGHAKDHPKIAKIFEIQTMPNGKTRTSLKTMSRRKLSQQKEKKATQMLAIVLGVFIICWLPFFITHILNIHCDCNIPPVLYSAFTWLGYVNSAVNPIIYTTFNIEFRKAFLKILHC
Chain of 5-hydroxytryptamine receptor 2A (Homo sapiens) (P28223 whole entry, looked up): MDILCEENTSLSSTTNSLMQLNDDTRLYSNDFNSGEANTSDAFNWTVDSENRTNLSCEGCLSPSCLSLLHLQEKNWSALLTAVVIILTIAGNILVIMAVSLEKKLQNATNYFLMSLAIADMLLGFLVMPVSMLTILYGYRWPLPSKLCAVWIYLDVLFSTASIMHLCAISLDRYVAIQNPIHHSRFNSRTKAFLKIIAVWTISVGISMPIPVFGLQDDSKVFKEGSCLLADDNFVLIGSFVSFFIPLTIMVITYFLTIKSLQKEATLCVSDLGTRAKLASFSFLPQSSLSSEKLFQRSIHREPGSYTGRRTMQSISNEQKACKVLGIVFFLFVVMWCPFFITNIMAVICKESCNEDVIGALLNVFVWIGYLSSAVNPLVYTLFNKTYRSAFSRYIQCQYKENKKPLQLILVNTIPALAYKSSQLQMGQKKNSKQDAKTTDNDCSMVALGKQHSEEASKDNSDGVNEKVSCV
Chain of Beta-2 adrenergic receptor (Homo sapiens) (P07550 whole entry, looked up): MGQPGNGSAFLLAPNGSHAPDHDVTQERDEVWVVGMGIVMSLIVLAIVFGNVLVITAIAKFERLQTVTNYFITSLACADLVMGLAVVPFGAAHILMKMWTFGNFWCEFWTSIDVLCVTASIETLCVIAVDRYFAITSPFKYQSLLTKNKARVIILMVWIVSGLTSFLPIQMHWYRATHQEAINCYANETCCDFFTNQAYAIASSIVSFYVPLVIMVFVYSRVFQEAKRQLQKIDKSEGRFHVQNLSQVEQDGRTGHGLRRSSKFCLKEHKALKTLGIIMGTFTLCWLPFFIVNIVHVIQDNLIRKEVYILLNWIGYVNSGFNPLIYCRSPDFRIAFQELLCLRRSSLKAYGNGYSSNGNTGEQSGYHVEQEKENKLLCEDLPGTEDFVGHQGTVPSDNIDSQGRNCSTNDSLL
Chain of Muscarinic acetylcholine receptor M1 (Homo sapiens) (P11229 whole entry, looked up): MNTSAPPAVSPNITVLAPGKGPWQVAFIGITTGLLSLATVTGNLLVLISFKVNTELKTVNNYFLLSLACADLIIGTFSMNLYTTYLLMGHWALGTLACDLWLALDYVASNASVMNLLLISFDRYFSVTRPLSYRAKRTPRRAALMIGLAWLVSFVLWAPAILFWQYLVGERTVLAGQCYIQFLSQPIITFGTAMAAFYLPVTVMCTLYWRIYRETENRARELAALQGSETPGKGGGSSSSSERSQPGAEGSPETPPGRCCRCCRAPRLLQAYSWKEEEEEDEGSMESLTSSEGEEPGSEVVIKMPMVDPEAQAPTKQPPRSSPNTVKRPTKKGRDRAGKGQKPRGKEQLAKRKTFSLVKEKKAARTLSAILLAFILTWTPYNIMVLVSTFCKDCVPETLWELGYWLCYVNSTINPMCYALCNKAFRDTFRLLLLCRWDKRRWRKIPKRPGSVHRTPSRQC
Chain of Gonadotropin-releasing hormone receptor (Homo sapiens) (P30968 whole entry, looked up): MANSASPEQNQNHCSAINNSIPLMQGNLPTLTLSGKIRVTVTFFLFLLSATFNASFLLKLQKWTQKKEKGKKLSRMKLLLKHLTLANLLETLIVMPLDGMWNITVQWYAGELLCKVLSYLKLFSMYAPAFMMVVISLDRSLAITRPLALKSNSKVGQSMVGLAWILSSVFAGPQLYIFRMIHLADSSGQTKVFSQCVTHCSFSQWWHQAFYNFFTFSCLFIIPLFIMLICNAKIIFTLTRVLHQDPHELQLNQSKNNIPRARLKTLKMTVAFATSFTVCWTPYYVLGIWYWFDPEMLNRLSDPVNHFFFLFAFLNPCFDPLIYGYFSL
Chain of KiSS-1 receptor (Homo sapiens) (Q969F8 whole entry, looked up): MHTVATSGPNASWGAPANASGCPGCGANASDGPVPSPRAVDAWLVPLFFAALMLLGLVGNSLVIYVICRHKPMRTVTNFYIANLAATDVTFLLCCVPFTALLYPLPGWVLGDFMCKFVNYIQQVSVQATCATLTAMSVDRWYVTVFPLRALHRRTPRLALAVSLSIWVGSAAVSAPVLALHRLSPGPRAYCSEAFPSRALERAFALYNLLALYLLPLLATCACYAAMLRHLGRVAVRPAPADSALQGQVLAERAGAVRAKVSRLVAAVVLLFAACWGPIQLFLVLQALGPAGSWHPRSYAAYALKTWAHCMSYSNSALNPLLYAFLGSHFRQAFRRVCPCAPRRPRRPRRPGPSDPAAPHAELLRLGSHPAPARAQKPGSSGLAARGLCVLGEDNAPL

SMILES | Potency [1] | Potency [2] | Potency [3] | Potency [4] | Potency [5] | Potency [6] | Potency [7] | Potency [8] | Potency [9] | Potency [10] | Potency [11] | Potency [12] | Potency [13] | Potency [14] | Potency [15] | Potency [16] | Potency [17] | Potency [18] | Potency [19] | Potency [20]
Cc1ccc(S(=O)(=O)N=C=O)cc1 | inactive | inactive | inactive | inactive | inactive | inactive | inactive | inactive | inactive | inactive | inactive | inactive | inactive | inactive | inactive | inactive | inactive | inactive | inactive | 
COc1ccc(Nc2ccccc2)c(C)c1 | inactive | inactive | inactive | inactive | inactive | inactive | inactive | inactive | inactive | inactive | inactive | inactive and 21.1 µM (active) | inactive | inactive | inactive | inactive |  | inactive | inactive | inactive
CN(C)C | inactive | inactive | inactive | inactive | inactive | inactive | inactive | inactive | inactive | inactive | inactive | inactive | inactive | inactive | inactive | inactive | inactive | inactive | inactive | 
CCCCOCCO | inactive | inactive | inactive | inactive | inactive | inactive | inactive | inactive | inactive | inactive | inactive | inactive | inactive | inactive | inactive |  | inactive | inactive | inactive | inactive
CCCCNC(N)=O | inactive | inactive | inactive | inactive | inactive | inactive | inactive | inactive | inactive | inactive | inactive | inactive | inactive | inactive | inactive |  | inactive | inactive | inactive | inactive
Nc1cccc(C(F)(F)F)c1 | inactive | inactive | inactive | inactive | inactive | inactive | inactive | inactive | inactive | inactive | inactive | inactive | inactive | inactive | inactive | inactive | inactive | inactive | inactive | inactive and 54.5 µM (active)
Cc1ccc(C)c(O)c1 | inactive | inactive | inactive | inactive | inactive | inactive | inactive | inactive | inactive | inactive | inactive | inactive | inactive | inactive | inactive |  | inactive |  | inactive | inactive
CC(=O)c1ccccc1 | inactive | inactive | inactive | inactive | inactive | inactive | inactive | inactive | inactive | inactive | inactive | inactive | inactive | inactive | inactive | inactive | inactive | inactive | inactive | inactive
Cc1ccc([N+](=O)[O-])cc1S(=O)(=O)O | inactive | inactive | inactive | inactive | inactive | inactive | inactive | inactive | inactive | inactive | inactive | inactive | inactive | inactive | inactive | inactive | inactive | inactive | inactive | inactive
CNC(=S)N(C)C | inactive | inactive | inactive | inactive | inactive | inactive | inactive | inactive | inactive | inactive | inactive | inactive | inactive | inactive | inactive |  | inactive | inactive |  | inactive
OCCOCCOCCO | inactive | inactive | inactive | inactive | inactive | inactive | inactive | inactive | inactive | inactive | inactive | inactive | inactive | inactive | inactive |  | inactive | inactive | inactive | inactive
Cc1ncc([N+](=O)[O-])n1C | inactive | inactive | inactive | inactive | inactive | inactive | inactive | inactive | inactive | inactive | inactive | inactive | inactive | inactive | inactive | inactive | inactive | inactive | inactive | 
CC[Si](OC(C)=O)(OC(C)=O)OC(C)=O | inactive | inactive | inactive | inactive | inactive | inactive | inactive | inactive | inactive | inactive | inactive | inactive | inactive | inactive | inactive |  | inactive | inactive | inactive | inactive
Nc1cc(Cl)c(N)c(Cl)c1 | inactive | 68 µM (active) and inactive | inactive | inactive | inactive | inactive | inactive | inactive | inactive | inactive | inactive | inactive | inactive | inactive | inactive | inactive | inactive | inactive | inactive | 
CNC[C@H](O)[C@@H](O)[C@H](O)[C@H](O)CO | inactive | inactive | inactive | inactive | inactive | inactive | inactive | inactive | inactive | inactive | inactive | inactive | inactive | inactive | inactive | inactive |  | inactive |  | inactive
CCN(CCN)c1cccc(C)c1 | inactive | inactive | inactive | inactive | inactive | inactive | inactive | inactive | inactive | inactive | inactive | 0.53 µM (active) | 393 nM (active) and 776 nM (active) | inactive | inactive | inactive | inactive | inactive | inactive | 24.6 µM (active)
